PubChem BioAssay (Tox21)
Records with an inconclusive call do not appear. Where a call stands in place of a potency, no number is given. Unmarked numbers belong to inactive results. Active and inactive are the calls of the source. Unless noted, calls come from the whole dose curve; as a rule, active = well fitted curve in the direction sought with a large enough effect in the repeat runs; inconclusive = weak or mixed curves; inactive = no such curve, though single readings can be large; an effect the other way counts as inactive or inconclusive.

Tests used:
[1] = biological target: Aryl hydrocarbon receptor (Homo sapiens) (UniProt P35869); experiment: qHTS assay to identify small molecule that activate the aryl hydrocarbon receptor (AhR) signaling pathway (AID 743085); note: nearly all actives have a fitted effect of over 15% in size; note: potency is the fitted concentration of half-maximal effect;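 for activation: HG2L7.5c1 human HepG2 liver cells with stably integrated DRE-driven firefly reporter; series mostly up to about 70 µM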
Chain of Aryl hydrocarbon receptor (Homo sapiens) (P35869 whole entry, looked up): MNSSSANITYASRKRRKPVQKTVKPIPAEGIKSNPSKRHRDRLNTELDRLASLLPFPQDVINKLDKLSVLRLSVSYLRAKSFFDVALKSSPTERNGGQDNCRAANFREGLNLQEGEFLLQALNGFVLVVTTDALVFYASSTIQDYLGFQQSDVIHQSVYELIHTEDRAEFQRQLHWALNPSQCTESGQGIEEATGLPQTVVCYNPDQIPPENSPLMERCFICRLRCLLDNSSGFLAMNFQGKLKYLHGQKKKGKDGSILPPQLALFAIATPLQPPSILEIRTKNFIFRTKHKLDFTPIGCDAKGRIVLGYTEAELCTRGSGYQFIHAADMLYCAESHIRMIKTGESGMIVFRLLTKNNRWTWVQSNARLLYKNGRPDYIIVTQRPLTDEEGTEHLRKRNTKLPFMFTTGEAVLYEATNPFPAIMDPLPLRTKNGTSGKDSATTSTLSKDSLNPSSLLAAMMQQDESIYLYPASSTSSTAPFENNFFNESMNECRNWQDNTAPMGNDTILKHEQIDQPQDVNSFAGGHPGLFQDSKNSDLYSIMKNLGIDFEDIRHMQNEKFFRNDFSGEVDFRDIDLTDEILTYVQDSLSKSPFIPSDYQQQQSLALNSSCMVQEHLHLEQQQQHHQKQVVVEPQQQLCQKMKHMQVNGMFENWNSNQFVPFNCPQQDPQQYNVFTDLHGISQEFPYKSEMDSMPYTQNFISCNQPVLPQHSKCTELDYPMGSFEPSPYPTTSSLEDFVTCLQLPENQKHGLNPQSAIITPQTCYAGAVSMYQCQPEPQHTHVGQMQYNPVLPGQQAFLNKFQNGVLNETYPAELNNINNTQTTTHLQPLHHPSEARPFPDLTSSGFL
In short: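 Luminescence read-out: ONE-Glo reagent, 30 min at room temperature, in HG2L7.5c1 HepG2 reporter cells treated 24 h at 37C. Viability was measured beforehand by CellTiter-Fluor fluorescence after 30 min at 37C.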

[2] = qHTS assay to identify small molecule that activate the aryl hydrocarbon receptor (AhR) signaling pathway - cell viability counter screen (AID 743086);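 note: HepG2 liver cells carrying the AhR DRE luciferase reporter; series mostly up to about 70 µM; nearly all actives have a fitted effect of over 45% in size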
In short: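 HepG2-AhR-luc (HG2L7.5c1) cells, 4000/well, were preincubated 5 h at 37C, exposed to compound in qHTS format for 24 hr at 37C, then given CellTiter-Fluor for 30 min; viability was read as fluorescence in the reporter wells.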

[3] = biological target: Peroxisome proliferator-activated receptor gamma (Homo sapiens) (UniProt P37231); experiment: qHTS assay to identify small molecule antagonists of the peroxisome proliferator-activated receptor gamma (PPARg) signaling pathway (AID 743191; calls by dose curve; note: series mostly up to about 63 µM; nearly all actives have a fitted effect of over 30% in size)
Chain of Peroxisome proliferator-activated receptor gamma (Homo sapiens) (P37231 whole entry, looked up): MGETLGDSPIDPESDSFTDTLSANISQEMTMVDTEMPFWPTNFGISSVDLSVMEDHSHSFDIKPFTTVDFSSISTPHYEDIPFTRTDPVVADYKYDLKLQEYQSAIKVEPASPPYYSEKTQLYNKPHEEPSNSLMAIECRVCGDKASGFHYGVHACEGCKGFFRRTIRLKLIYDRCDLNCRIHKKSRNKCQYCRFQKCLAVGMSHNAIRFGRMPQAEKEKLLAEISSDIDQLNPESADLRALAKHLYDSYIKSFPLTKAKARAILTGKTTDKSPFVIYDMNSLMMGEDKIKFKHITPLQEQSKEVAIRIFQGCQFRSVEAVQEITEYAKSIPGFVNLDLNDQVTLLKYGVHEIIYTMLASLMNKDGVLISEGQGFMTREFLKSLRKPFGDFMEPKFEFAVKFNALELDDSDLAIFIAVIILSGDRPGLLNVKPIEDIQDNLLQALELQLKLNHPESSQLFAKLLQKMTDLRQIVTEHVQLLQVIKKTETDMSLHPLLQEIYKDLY
In short: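 GeneBLAzer PPARg UAS-bla HEK293H cells carrying a UAS-driven beta-lactamase reporter were plated at 3000 cells/well, preincubated 5 h at 37C, then given compound for 17 h at 37C; LiveBLAzer B/G FRET substrate was read after 1 h at room temperature.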

[4] = qHTS assay to identify small molecule antagonists of the peroxisome proliferator-activated receptor gamma (PPARg) signaling pathway - cell viability counter screen (AID 743194); note: nearly all actives have a fitted effect of over 55% in size
In short: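 PPARg-UAS-bla HEK293H cells were plated, rested 5 h at 37 C, then treated with compounds plus rosiglitazone (50 nM final) for 17 h at 37 C; viability was then read by CellTiter-Glo luminescence after 30 min at room temperature.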

[5] = qHTS assay for small molecule agonists of the antioxidant response element (ARE) signaling pathway - cell viability counter screen (AID 743203; calls by dose curve; note: nearly all actives have a fitted effect of over 55% in size)
In short: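 HepG2 cells carrying ARE-driven beta-lactamase; 2,000 cells/well; 5 hrs plating; compound pinned from DMSO; 16 hrs 37C/5% CO2; CellTiter-Glo added; 30 min RT; luminescence.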

[6] = qHTS assay for small molecule activators of the heat shock response signaling pathway (AID 743210; active = well fitted activation curve with a large enough effect in the signal ratio in the repeat runs, with a control signal flat, not every such curve was filed as active; the % refers to the signal ratio; note: series mostly up to about 63 µM)
In short: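 HSE-bla HeLa cells (beta-lactamase reporter under heat shock response elements) were exposed to compounds for 5 h at 37 C, then loaded with LiveBLAzer B/G FRET substrate for 2.5 h at room temperature before fluorescence reading.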

[7] = biological target: Peroxisome proliferator-activated receptor delta (Homo sapiens) (UniProt Q03181); experiment: qHTS assay to identify small molecule agonists of the peroxisome proliferator-activated receptor delta (PPARd) signaling pathway (AID 743212; calls by dose curve)
Chain of Peroxisome proliferator-activated receptor delta (Homo sapiens) (Q03181 whole entry, looked up): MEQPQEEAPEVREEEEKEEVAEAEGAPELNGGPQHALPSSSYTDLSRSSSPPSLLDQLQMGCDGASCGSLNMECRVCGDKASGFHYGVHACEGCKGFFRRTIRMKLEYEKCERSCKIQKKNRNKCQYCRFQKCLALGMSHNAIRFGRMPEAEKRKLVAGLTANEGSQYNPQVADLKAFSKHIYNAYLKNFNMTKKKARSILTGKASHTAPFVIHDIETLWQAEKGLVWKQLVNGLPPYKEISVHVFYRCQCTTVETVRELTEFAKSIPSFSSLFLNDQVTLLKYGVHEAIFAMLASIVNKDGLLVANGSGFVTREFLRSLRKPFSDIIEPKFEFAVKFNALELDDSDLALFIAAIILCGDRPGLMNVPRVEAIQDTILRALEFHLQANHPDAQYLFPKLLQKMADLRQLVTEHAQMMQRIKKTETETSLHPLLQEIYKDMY
In short: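 GeneBLAzer PPARd UAS-bla HEK293H cells (beta-lactamase reporter under UAS control), plated and rested 5 h at 37 C, then exposed to compounds in DMSO at 37 C; LiveBLAzer B/G FRET substrate added, 2 h room temperature, fluorescence read.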

[8] = biological target: Peroxisome proliferator-activated receptor delta (Homo sapiens) (UniProt Q03181); experiment: qHTS assay to identify small molecule antagonists of the peroxisome proliferator-activated receptor delta (PPARd) signaling pathway (AID 743215; active = well fitted inhibition curve with a large enough effect in the signal ratio in the repeat runs, not every such curve was filed as active; the % refers to the signal ratio;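 note: cells stimulated with agonist L165041 at 300 nM final during compound exposure; series mostly up to about 62 µM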)
In short: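 Read-out is beta-lactamase FRET fluorescence, measured 2 h after substrate addition at room temperature. Beforehand, UAS-bla HEK293H cells carrying the PPARd reporter were exposed to compounds with L165041 at 300 nM final for 17 h at 37 C.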

[9] = qHTS assay to identify small molecule agonists of the farnesoid-X-receptor (FXR) signaling pathway - cell viability counter screen (AID 743218); note: nearly all actives have a fitted effect of over 45% in size
In short: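 HEK 293T FXR-bla cells; 5 h pre-incubation, 16 h compound exposure at 37 C; LiveBLAzer substrate 2 h RT, then CellTiter-Glo 30 min RT, luminescence.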

[10] = qHTS assay to identify small molecule antagonists of the farnesoid-X-receptor (FXR) signaling pathway - cell viability counter screen (AID 743221; active = well fitted cell-killing curve with a large enough effect in the repeat runs, not every such curve was filed as active; note: nearly all actives have a fitted effect of over 50% in size)
In short: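 HEK 293T FXR-bla cells, 5 h pre-incubation; compound + CDCA 50 uM final, 16 h, 37 C; beta-lactamase FRET read first, then CellTiter-Glo luminescence, 30 min RT.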

[11] = biological target: Vitamin D3 receptor (Homo sapiens) (UniProt P11473); experiment: qHTS assay to identify small molecule agonists of the vitamin D receptor (VDR) signaling pathway (AID 743222; calls by dose curve)
Chain of Vitamin D3 receptor (Homo sapiens) (P11473 whole entry, looked up): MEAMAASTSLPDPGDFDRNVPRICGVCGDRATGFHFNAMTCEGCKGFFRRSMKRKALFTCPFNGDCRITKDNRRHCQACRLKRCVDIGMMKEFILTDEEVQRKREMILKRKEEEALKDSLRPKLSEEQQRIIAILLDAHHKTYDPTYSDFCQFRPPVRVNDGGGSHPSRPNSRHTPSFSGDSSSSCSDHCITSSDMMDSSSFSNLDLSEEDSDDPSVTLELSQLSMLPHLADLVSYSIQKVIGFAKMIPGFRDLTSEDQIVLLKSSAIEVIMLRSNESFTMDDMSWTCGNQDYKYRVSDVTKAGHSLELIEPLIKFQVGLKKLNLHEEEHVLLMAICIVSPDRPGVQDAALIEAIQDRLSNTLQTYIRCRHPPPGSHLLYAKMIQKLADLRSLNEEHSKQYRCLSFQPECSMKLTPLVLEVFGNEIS
In short: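 VDR-bla cells, 2,000/well; 4 h preincubation 37C; cpd (DMSO) 16 h; LiveBLAzer B/G substrate 2 h RT; fluorescence intensity read.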

[12] = qHTS assay to identify small molecule agonists of the vitamin D receptor (VDR) signaling pathway - cell viability counter screen (AID 743224); note: series mostly up to about 63 µM; nearly all actives have a fitted effect of over 50% in size
In short: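 Luminescence from CellTiter-Glo, read after 30 min at room temperature, reports viability of VDR-bla cells treated with compounds for 16 h at 37C in the wells used for the beta-lactamase FRET read.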

[13] = biological target: Peroxisome proliferator-activated receptor gamma (Homo sapiens) (UniProt P37231); experiment: qHTS assay to identify small molecule agonists of the peroxisome proliferator-activated receptor gamma (PPARg) signaling pathway (AID 743094; active = well fitted activation curve with a large enough effect in the signal ratio in the repeat runs, not every such curve was filed as active; the % refers to the signal ratio)
In short: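 Beta-lactamase FRET fluorescence was the read-out after a 1 h room-temperature substrate step, following 17 h compound treatment at 37C of HEK293H cells expressing a UAS-driven bla reporter responsive to PPARg.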

[14] = qHTS assay for small molecule agonists of the antioxidant response element (ARE) signaling pathway (AID 743202; active = well fitted activation curve with a large enough effect in the signal ratio in the repeat runs, not every such curve was filed as active; the % refers to the signal ratio)
In short: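 Read-out: LiveBLAzer B/G FRET substrate fluorescence after 2 h at room temperature, following 16 h compound treatment at 37 C of HepG2 cells carrying an ARE-driven beta-lactamase reporter.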

[15] = qHTS assay for small molecule activators of the heat shock response signaling pathway - cell viability counter screen (AID 743209); note: nearly all actives have a fitted effect of over 50% in size
In short: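 Luminescence from CellTiter-Glo, added after the beta-lactamase FRET read, gave the viability signal. Cells were HSE-bla HeLa treated with DMSO-dissolved compounds for 5 h at 37 C following overnight plating.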

[16] = qHTS assay to identify small molecule agonists of the peroxisome proliferator-activated receptor delta (PPARd) signaling pathway - cell viability counter screen (AID 743211); note: nearly all actives have a fitted effect of over 55% in size
In short: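 Read-out: CellTiter-Glo luminescence, 30 min RT, measured in the same wells as the beta-lactamase reporter. Cells: GeneBLAzer PPAR delta UAS-bla HEK293H, 3000 cells/well, compound exposure 17 h at 37C.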

[17] = qHTS assay to identify small molecule antagonists of the peroxisome proliferator-activated receptor delta (PPARd) signaling pathway - cell viability counter screen (AID 743213); note: nearly all actives have a fitted effect of over 50% in size
In short: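 Cytotoxicity counter screen: CellTiter-Glo luminescence read 30 min after addition, in the same wells as the reporter assay. There, PPARd UAS-bla HEK293H cells (3000/well) were treated 17 h at 37 C with compound and 300 nM L165041.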

[18] = biological target: Vitamin D3 receptor (Homo sapiens) (UniProt P11473); experiment: qHTS assay to identify small molecule antagonists of the vitamin D receptor (VDR) signaling pathway (AID 743223; active = well fitted inhibition curve with a large enough effect in the signal ratio in the repeat runs, not every such curve was filed as active; the % refers to the signal ratio)
In short: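 Beta-lactamase reporter read-out: FRET substrate fluorescence after 2 h at room temperature, following 16 h exposure of VDR-bla cells to test compound plus 3 nM (final) 1alpha,25-dihydroxyvitamin D3 agonist at 37C.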

[19] = biological target: Bile acid receptor (Homo sapiens) (UniProt Q96RI1); experiment: qHTS assay to identify small molecule antagonists of the farnesoid-X-receptor (FXR) signaling pathway (AID 743217; active = well fitted inhibition curve with a large enough effect in the signal ratio in the repeat runs, not every such curve was filed as active; the % refers to the signal ratio)
Chain of Bile acid receptor (Homo sapiens) (Q96RI1 whole entry, looked up): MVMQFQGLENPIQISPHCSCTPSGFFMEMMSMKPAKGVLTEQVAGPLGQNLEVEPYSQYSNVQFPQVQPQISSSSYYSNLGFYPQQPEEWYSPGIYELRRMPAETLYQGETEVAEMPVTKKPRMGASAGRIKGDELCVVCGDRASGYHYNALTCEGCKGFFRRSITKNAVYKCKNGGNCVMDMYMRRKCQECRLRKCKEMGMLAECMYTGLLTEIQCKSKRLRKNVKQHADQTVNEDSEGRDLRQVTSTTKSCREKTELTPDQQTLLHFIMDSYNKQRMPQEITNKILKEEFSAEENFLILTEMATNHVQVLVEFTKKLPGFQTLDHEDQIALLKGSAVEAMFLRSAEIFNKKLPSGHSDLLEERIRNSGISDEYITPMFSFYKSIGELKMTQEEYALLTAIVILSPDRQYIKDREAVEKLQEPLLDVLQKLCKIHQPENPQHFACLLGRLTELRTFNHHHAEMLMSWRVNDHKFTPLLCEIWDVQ
In short: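 HEK 293T FXR-UAS-bla, 5000 cells/well; compound + CDCA 50 uM final; 16 h, 37 °C; B/G FRET substrate 2 h RT; fluorescence.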

[20] = biological target: Bile acid receptor (Homo sapiens) (UniProt Q96RI1); experiment: qHTS assay to identify small molecule agonists of the farnesoid-X-receptor (FXR) signaling pathway (AID 743220; active = well fitted activation curve with a large enough effect in the signal ratio in the repeat runs, not every such curve was filed as active; the % refers to the signal ratio)
In short: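 Beta-lactamase reporter under UAS control in GeneBLAzer FXR HEK 293T cells (5000/well) measured with LiveBLAzer FRET substrate after 2 h at room temperature. Compound exposure lasted 16 h at 37C.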

SMILES	Potency [1]	Potency [2]	outcome [3]	Potency [4]	outcome [5]	outcome [6]	outcome [7]	outcome [8]	outcome [9]	Potency [10]	outcome [11]	outcome [12]	outcome [13]	Potency [14]	outcome [15]	Potency [16]	Potency [17]	outcome [18]	outcome [19]	outcome [20]
NC(CS)C(=O)O (configuration not stated)	inactive	inactive	inactive	inactive	inactive	inactive	inactive	inactive	inactive	inactive	inactive	inactive	–	–	–	–	–	–	–	–
Cn1cnc2c(=O)[nH]c(N)nc21	inactive	inactive	–	–	inactive	inactive	inactive	inactive	inactive	inactive	inactive	inactive	inactive	inactive	inactive	inactive	inactive	inactive	–	–
Cc1nccn1CC1CCc2c(c3ccccc3n2C)C1=O (configuration not stated)	inactive	inactive	inactive	inactive	inactive	inactive	–	–	inactive	inactive	inactive	–	–	inactive	inactive	inactive	inactive	inactive	–	–
CC/C=C\C#N	inactive	inactive	–	–	inactive	inactive	inactive	–	–	inactive	–	inactive	inactive	inactive	inactive	inactive	inactive	–	–	–
O=C(O)c1ccccc1S	inactive	inactive	inactive	–	inactive	inactive	inactive	inactive	inactive	–	inactive	inactive	–	–	inactive	inactive	inactive	–	inactive	inactive
CO[Si](OC)(OC)OC	inactive	inactive	–	–	inactive	inactive	inactive	–	inactive	inactive	inactive	inactive	inactive	inactive	–	inactive	inactive	inactive	–	–
C=C(C)C(=O)NCCCN(C)C	inactive	inactive	inactive	inactive	inactive	inactive	inactive	–	inactive	inactive	inactive	inactive	–	inactive	inactive	inactive	inactive	inactive	–	–
C[C@H]1O[C@@H](n2cc(F)c(=O)[nH]c2=O)[C@H](O)[C@@H]1O	inactive	inactive	–	–	inactive	inactive	–	–	inactive	inactive	–	inactive	inactive	–	inactive	inactive	inactive	–	–	–
C[C@H](O)C(=O)Nc1c(I)c(C(=O)NC(CO)CO)c(I)c(C(=O)NC(CO)CO)c1I	inactive	inactive	inactive	inactive	inactive	inactive	inactive	inactive	–	inactive	inactive	inactive	–	inactive	–	inactive	inactive	inactive	–	–
COC(C(=O)O)c1ccccc1 (configuration not stated)	inactive	inactive	inactive	inactive	inactive	inactive	inactive	inactive	inactive	–	inactive	inactive	–	–	–	–	inactive	inactive	inactive	inactive
NCCN1CCNC1=O	inactive	inactive	inactive	–	inactive	inactive	inactive	inactive	inactive	inactive	inactive	inactive	–	–	inactive	inactive	–	inactive	–	–
CC(C)(O)Cc1ccccc1	inactive	inactive	–	–	inactive	inactive	inactive	inactive	–	inactive	inactive	inactive	inactive	inactive	inactive	–	inactive	–	–	–
CC(C=O)Cc1ccc(C(C)C)cc1 (configuration not stated)	inactive	inactive	–	–	inactive	inactive	inactive	–	–	–	inactive	inactive	–	inactive	–	inactive	inactive	inactive	–	–
c1cc(CN2CCCCC2)cc(OCCCNc2nc3ccccc3s2)c1	26.6 µM (active)	–	–	–	inactive	inactive	–	–	inactive	inactive	inactive	inactive	inactive	–	inactive	–	–	–	–	–
C/C=C1\C(=O)C[C@H]2[C@@H]3CCC4=CC(=O)CC[C@]4(C)[C@H]3CC[C@]12C	inactive	inactive	–	inactive	inactive	inactive	–	–	inactive	inactive	inactive	inactive	–	–	inactive	inactive	inactive	–	–	–
N#CCc1ccccc1[N+](=O)[O-]	–	inactive	inactive	inactive	inactive	inactive	inactive	inactive	inactive	inactive	inactive	inactive	inactive	inactive	inactive	inactive	inactive	inactive	inactive	inactive
OCC(O)[C@@H](O)[C@H](O)[C@H](O)CO[C@H]1O[C@H](CO)[C@@H](O)[C@H](O)[C@H]1O (some centres not stated)	inactive	inactive	–	inactive	inactive	inactive	inactive	inactive	inactive	inactive	–	inactive	–	inactive	inactive	inactive	inactive	–	–	–
CO	inactive	inactive	–	inactive	inactive	inactive	–	–	inactive	inactive	inactive	inactive	–	inactive	inactive	inactive	inactive	–	–	–
COCCOC(=O)CC#N	inactive	inactive	–	–	inactive	inactive	inactive	inactive	inactive	–	inactive	inactive	–	inactive	inactive	–	inactive	–	–	–
